Holding throughout (assay): Primary Screen for Target Class Profiling of Small Molecule Inhibitors of Methyltransferases
Experiment [1] deals with Catechol O-methyltransferase (Homo sapiens) (UniProt P21964). The settings on record: purified enzyme, MTase-Glo SAH luminescence; activity change, negative = inhibition: at 40 µM, stronger effect = lower value; outcome: 40 uM. Summed up:
(§1)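 Each enzyme was assayed with SAM and its substrate. SAH formation detected by MTase-Glo luminescence; single-point 40 uM screen[…].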

Experiment [2] concerns the target Glycine N-methyltransferase (Homo sapiens) (UniProt Q14749). The settings on record: purified enzyme, MTase-Glo SAH luminescence; measured here: GNMT inhibition; at 40 µM; stronger effect = lower value. Summed up: as §1
Experiment [3] addresses Guanidinoacetate N-methyltransferase (Homo sapiens) (UniProt Q14353). The settings on record: purified enzyme, MTase-Glo SAH luminescence; measured here: GAMT inhibition; at 40 µM; stronger effect = lower value. In short, it runs like this: as §1
Experiment [4] concerns the target Histamine N-methyltransferase (Homo sapiens) (UniProt P50135). The conditions noted are these: purified enzyme, MTase-Glo SAH luminescence; measured here: HNMT inhibition; at 40 µM; stronger effect = lower value. In short, it runs like this:
as §1

Experiment [5] deals with Nicotinamide N-methyltransferase (Homo sapiens) (UniProt P40261). The settings on record: purified enzyme, MTase-Glo SAH luminescence; measured here: NNMT inhibition; at 40 µM; stronger effect = lower value. Summed up: as §1
Chain of Nicotinamide N-methyltransferase (Homo sapiens) (P40261 whole entry, looked up): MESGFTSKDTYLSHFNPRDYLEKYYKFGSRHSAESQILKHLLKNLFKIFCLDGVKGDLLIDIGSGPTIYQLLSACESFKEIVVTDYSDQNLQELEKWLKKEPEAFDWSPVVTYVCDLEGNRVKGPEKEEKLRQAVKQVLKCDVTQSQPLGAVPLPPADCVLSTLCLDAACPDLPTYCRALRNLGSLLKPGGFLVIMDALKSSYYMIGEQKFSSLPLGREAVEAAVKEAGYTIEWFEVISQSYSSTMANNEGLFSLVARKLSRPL
Experiment [6] deals with Phenylethanolamine N-methyltransferase (Homo sapiens) (UniProt P11086). The settings on record: purified enzyme, MTase-Glo SAH luminescence; measured here: PNMT inhibition; at 40 µM; stronger effect = lower value. Summed up: as §1
Chain of Phenylethanolamine N-methyltransferase (Homo sapiens) (P11086 whole entry, looked up): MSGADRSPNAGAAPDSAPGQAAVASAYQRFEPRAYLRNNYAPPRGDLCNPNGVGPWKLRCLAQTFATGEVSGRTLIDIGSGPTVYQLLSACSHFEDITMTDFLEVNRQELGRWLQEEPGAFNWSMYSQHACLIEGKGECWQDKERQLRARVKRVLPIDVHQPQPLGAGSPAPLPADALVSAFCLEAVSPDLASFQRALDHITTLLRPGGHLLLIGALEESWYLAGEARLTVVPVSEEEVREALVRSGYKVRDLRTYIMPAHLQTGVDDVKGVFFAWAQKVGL

Among all 25,000 compounds or so, about 970 (3.9%) were called active. Inconclusive results (about 8%) are left out. The rule behind the calls is not given here. For the sample, actives were picked, then their nearest neighbours and some compounds at random.
% is set by controls: 0 for no effect and ±100 for the full control effect.

Chain of Histamine N-methyltransferase (Homo sapiens) (P50135 whole entry, looked up): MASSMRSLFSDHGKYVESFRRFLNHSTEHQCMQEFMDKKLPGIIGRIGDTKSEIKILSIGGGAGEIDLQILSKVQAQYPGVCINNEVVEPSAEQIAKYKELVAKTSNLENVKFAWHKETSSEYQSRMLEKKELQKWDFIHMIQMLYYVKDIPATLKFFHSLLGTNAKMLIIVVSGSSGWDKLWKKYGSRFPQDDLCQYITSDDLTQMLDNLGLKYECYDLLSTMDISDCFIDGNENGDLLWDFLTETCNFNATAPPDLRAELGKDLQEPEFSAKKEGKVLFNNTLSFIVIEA
Chain of Glycine N-methyltransferase (Homo sapiens) (Q14749 whole entry, looked up): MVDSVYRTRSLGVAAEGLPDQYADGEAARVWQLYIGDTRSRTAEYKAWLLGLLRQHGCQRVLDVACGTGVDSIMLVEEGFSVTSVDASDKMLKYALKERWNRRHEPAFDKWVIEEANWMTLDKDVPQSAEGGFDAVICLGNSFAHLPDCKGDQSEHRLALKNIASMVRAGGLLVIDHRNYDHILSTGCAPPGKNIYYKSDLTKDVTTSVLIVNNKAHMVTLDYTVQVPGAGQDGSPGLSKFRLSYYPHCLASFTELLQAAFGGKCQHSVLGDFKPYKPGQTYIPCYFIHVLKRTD
Chain of Catechol O-methyltransferase (Homo sapiens) (P21964 whole entry, looked up): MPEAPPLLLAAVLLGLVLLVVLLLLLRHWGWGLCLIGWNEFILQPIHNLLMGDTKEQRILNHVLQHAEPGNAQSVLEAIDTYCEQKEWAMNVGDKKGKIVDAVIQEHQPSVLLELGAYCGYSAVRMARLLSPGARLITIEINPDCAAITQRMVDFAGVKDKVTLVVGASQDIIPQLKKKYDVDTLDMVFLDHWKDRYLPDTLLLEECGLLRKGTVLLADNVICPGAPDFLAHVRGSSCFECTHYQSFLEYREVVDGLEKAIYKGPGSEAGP

For `C=C1C(=O)O[C@@H]2[C@H]1CC[C@H](C)[C@]1(CCC(=O)O1)C2(C)O` (stereo partly drawn), the activity change, negative = inhibition was -16.8% (inactive) in experiment [1]; 0% in experiment [2]; 7.54% in experiment [3]; 11.3% in experiment [4]; -3.81% in experiment [5]; 5.47% in experiment [6].
Take `CC(C)CNc1ccnc(NCc2csc(-c3ccccc3)n2)n1`: the activity change, negative = inhibition is -4.4% (active) in experiment [1]; -6.48% in experiment [2]; 6.91% in experiment [3]; -83.3% in experiment [4]; -36.8% in experiment [5]; -16.1% in experiment [6].
Take `COCCOc1cc(=O)n2c(c1C(=O)NCc1ccccc1)CCOCC2`: the activity change, negative = inhibition in experiment [1] was -1.21% (inactive); in experiment [2] it was 1.04%; in experiment [3], -0.934%; in experiment [4] it was 1.39%; in experiment [5] it was -1.22%; in experiment [6], 1.39%.
As to `CCCn1c(=O)c2cc(Cl)ccc2n2c(SCC(=O)Nc3cccc(Cl)c3)nnc12`, the activity change, negative = inhibition in experiment [1] is -3.39% (inactive); in experiment [2], -7.66%; in experiment [3], -0.122%; in experiment [4], 1.87%; in experiment [5] it was -14%; in experiment [6], -4.95%.
`CCCN1C(=O)c2cc3sccc3n2CC1(C)C(=O)NC1CCC(C)CC1` (stereo not drawn): the activity change, negative = inhibition in experiment [1] is 0.545% (inactive); in experiment [2], 0.536%; in experiment [3], 4.2%; in experiment [4] it was -0.49%; in experiment [5], 0.936%; in experiment [6] it was -2.48%.
In the case of `CC(C)(C)c1ccc(C(=O)Nc2cc(Cl)c(Br)cc2C(=O)O)cc1`, the activity change, negative = inhibition in experiment [1] was -7.23% (active); in experiment [2], -49.9%; in experiment [3] it was -17.8%; in experiment [4], -39.8%; in experiment [5], -69%; in experiment [6] it was -27.1%.
In the case of `CC1(C)[C@H](Cc2cc(-c3ccccc3)on2)C[C@@H]1NCC1CC1`, the activity change, negative = inhibition in experiment [1] is -5.01% (active); in experiment [2] it was -5.31%; in experiment [3] it was -6%; in experiment [4], -40.7%; in experiment [5], -19.5%; in experiment [6], -50.1%.
Take `COCC(=O)Nc1ncncc1-c1noc([C@@H]2CCCN2Cc2cc(OC)c(OC)c(OC)c2)n1`: the activity change, negative = inhibition is -16.9% (inactive) in experiment [1]; -9.35% in experiment [2]; -8.08% in experiment [3]; -8.93% in experiment [4]; -16.4% in experiment [5]; -12.8% in experiment [6].
As to `COC(=O)C(C)C1CCC2(C)C(=O)C=CC(C)(O)C2C1O` (stereo not drawn), the activity change, negative = inhibition was -21.2% (inactive) in experiment [1]; 0.317% in experiment [2]; 3.5% in experiment [3]; 4.59% in experiment [4]; -8.83% in experiment [5]; 5.47% in experiment [6].
Turning to `CCCS(=O)(=O)N1CCCC(Cn2c(C)nc3cccnc32)C1` (stereo not drawn), the activity change, negative = inhibition in experiment [1] was -1.28% (active); in experiment [2] it was -90.9%; in experiment [3], -3.03%; in experiment [4], -2.37%; in experiment [5], -5.85%; in experiment [6] it was -1.53%.
`Cc1nonc1OCCn1ccnc1-c1cn(C2CCNCC2)nn1`: the activity change, negative = inhibition in experiment [1] was 0.411% (inactive); in experiment [2], -2.5%; in experiment [3] it was -0.534%; in experiment [4] it was -2.48%; in experiment [5] it was -2.16%; in experiment [6], -1.03%.
For `CCn1ccnc1CN(C)C(=O)c1cc(COc2ccccc2F)[nH]n1`, the activity change, negative = inhibition in experiment [1] is 4.03% (inactive); in experiment [2], -2.18%; in experiment [3], -0.135%; in experiment [4], -1.52%; in experiment [5] it was -4%; in experiment [6], -1.63%.
Turning to `CCCS(=O)(=O)NCC1Cn2cccc2C(=O)N1CCOC` (stereo not drawn), the activity change, negative = inhibition in experiment [1] was 2.41% (inactive); in experiment [2] it was 0.792%; in experiment [3], -0.491%; in experiment [4], 0.026%; in experiment [5] it was -3.41%; in experiment [6], 0.672%.
As to `COC(=O)c1ncn2c1C(=O)N(Cc1ccc(OC)cc1)C(C)(C(=O)NCc1ccccc1)C2` (stereo not drawn), the activity change, negative = inhibition in experiment [1] is -12.8% (inactive); in experiment [2] it was -10.1%; in experiment [3], -0.727%; in experiment [4], -7.43%; in experiment [5] it was -6.98%; in experiment [6], -9.09%.
`COc1ccc(NC(=O)CSc2nnc3n(CCCOC(C)C)c(=O)c4ccccc4n23)cc1`: the activity change, negative = inhibition in experiment [1] was 6.36% (inactive); in experiment [2], 1.3%; in experiment [3] it was 1.9%; in experiment [4] it was 7.77%; in experiment [5], 6.56%; in experiment [6], 5.87%.
For the molecule `CN1CCCC1Cc1c[nH]c2ccc(CCS(=O)(=O)c3ccccc3)cc12` (stereo not drawn), the molecule was called active in experiment [1]. The activity change, negative = inhibition was -2.16% in experiment [2] and -89.9% in experiment [4].
In the case of `CC1=C(C(=O)O)/C(=C/CO[C@@H]2O[C@H](COC(=O)/C=C/c3ccc(O)cc3)[C@@H](O)[C@H](O)[C@H]2O)C(O)C1` (stereo partly drawn), the activity change, negative = inhibition in experiment [1] was -20.2% (inactive); in experiment [2], 4.68%; in experiment [3], 4.63%; in experiment [4], 9.32%; in experiment [5], -5.67%; in experiment [6] it was 0.561%.
In the case of `COc1ccccc1N1CCN(S(=O)(=O)c2cc3c(cc2C)n(C)c(=O)n3C)CC1`, the activity change, negative = inhibition was 8.56% (inactive) in experiment [1]; 5.66% in experiment [2]; 0% in experiment [3]; 4.91% in experiment [4]; -2.8% in experiment [5]; 0.426% in experiment [6].
As to `O=C(NCc1ccc(Cl)cc1)c1cc(-c2ccc[nH]2)n[nH]1`, the activity change, negative = inhibition in experiment [1] is -7.05% (inactive); in experiment [2], -26.5%; in experiment [3] it was -7.92%; in experiment [4], -7.72%; in experiment [5] it was -8.3%; in experiment [6], 2.91%.
As for `CCCC1c2ccc(C)n2CCN1C(=O)Nc1ccc(OCC)cc1` (stereo not drawn), the activity change, negative = inhibition in experiment [1] was 1.32% (inactive); in experiment [2] it was 1.56%; in experiment [3], 0%; in experiment [4], -0.12%; in experiment [5] it was 2.78%; in experiment [6], 1.21%.
Regarding `CC(C)CCNC(=O)c1ccc2c(=O)nc3c(-c4ccc(Cl)cc4)n[nH]n3c2c1`, the activity change, negative = inhibition in experiment [1] was -1.51% (inactive); in experiment [2] it was -1.88%; in experiment [3], 4.17%; in experiment [4] it was -4.65%; in experiment [5], 0.687%; in experiment [6] it was -0.404%.
Take `COc1cccc(-c2ccc(C(=O)NCCN[S+](=O)([O-])c3cccs3)cc2)c1`: the activity change, negative = inhibition in experiment [1] was 1.95% (inactive); in experiment [2], -8.51%; in experiment [3], -1.67%; in experiment [4], -4.59%; in experiment [5], -5.98%; in experiment [6] it was -13%.
As to `Cc1cnc(-c2ccncc2)n1CCN`, the activity change, negative = inhibition in experiment [1] is -5.2% (inactive); in experiment [2] it was -4.08%; in experiment [3], -7.5%; in experiment [4], -1.23%; in experiment [5], -6.93%; in experiment [6], -8.39%.
For `Cc1ccc(C(=O)COC(=O)C(Cc2c[nH]c3ccccc23)NC(=O)c2ccc(Br)cc2)cc1` (stereo not drawn), the activity change, negative = inhibition in experiment [1] is 9.4% (inactive); in experiment [2], 10.7%; in experiment [3], 0%; in experiment [4], 6.18%; in experiment [5], -1.05%; in experiment [6] it was 1.41%.
As to `Cc1cc(C(=O)N2CCCCCC2CN2CCC(C)CC2)nn1C` (stereo not drawn), the activity change, negative = inhibition in experiment [1] is -10.6% (inactive); in experiment [2] it was 0.743%; in experiment [3], 0.856%; in experiment [4] it was 0.525%; in experiment [5], -2.25%; in experiment [6], -1.05%.
In the case of `CC(C)c1nccn1CCCNc1nc(-c2ccncc2)nc2c1cnn2C`, the activity change, negative = inhibition in experiment [1] was -44.5% (active); in experiment [2], -59.1%; in experiment [3], -50.1%; in experiment [4], -86%; in experiment [5], -53%; in experiment [6], -25.5%.

These data come from PubChem BioAssay AID1745853 (National Center for Advancing Translational Sciences (NCATS), 2022).
